# In PubChem BioAssay (Tox21):
# Results filed as inconclusive are left out. A call without a number means that no potency is given here. Unmarked numbers belong to inactive results. Calls of active or inactive are those of the source. Calls follow the shape of the dose curve; as a rule, active = well fitted inhibition curve with a large enough effect in the signal ratio in the repeat runs (not every such curve was filed as active); inconclusive = weak or mixed curves, or effect the other way; inactive = flat fitted curve, though single readings scatter; the % refers to the signal ratio.
# Assay: cAMP Responsive Elements (CRE) small molecule antagonists, cell-based qHTS assay (AID 1963591)
# Details: CRE-bla HEK293T, beta-lactamase FRET ratio; series mostly up to 92.4 µM
# From the text: U.S. Tox21 Program National Center for Advancing Translational Sciences [NCATS] Division of Preclinical Innovation [DPI] U.S. Environmental Protection Agency [EPA] National Institutes of Environmental Health Sciences [NIEHS] National Toxicology Program [NTP] U.S. Food and Drug Administration [FDA] Tox21 Assay Overview: CREB (cyclic-AMP Responsive Element Binding Protein) is a cellular transcription factor. It binds to certain DNA sequences called cAMP Responsive Elements (CRE) and regulates the transcription of the genes. […] This cell line can be used to find agonists/antagonists of the cyclic AMP signaling pathway. The activation of the report gene under culture conditions can be detected by fluorescence intensity. This cell line has been used to screen the Tox21 10K compound library to […].
# Tox21 Assay Protocol Summary: CRE-bla Hek 293T cells were suspended in assay medium (DMEM containing 10% dialyzed FBS, 0.1 mM NEAA, 1 mM sodium pyruvate and 25 mM HEPES) and dispensed at 2,000 cells/4 uL /well into 1536-well black wall/clear bottom plates using a Multidrop Combi (ThermoFisher Scientific, Waltham, MA) dispenser. After the assay plates were incubated at 37 C/5% CO2 for 18 hrs, 23 nL of compounds dissolved in DMSO, positive controls or DMSO only was transferred to the assay plate by a pintool workstation (Kalypsys, San Diego, CA), followed by addition of 1 […] uL of 1.25uM NKH477 (0.25 uM as final concentration) in assay medium using a Flying Reagent Dispenser (Aurora Discovery, San Diego, CA). The plates were incubated at 37 C and 5% CO2 for 3 hrs. Then 1 uL of LiveBLAzer B/G FRET substrate (Invitrogen, Carlsbad, CA) was added to each well using Bioraptr Flying Reagent Dispenser (FRD, Aurora Discovery, San Diego, CA). The plates were incubated at room temperature for 2 h.
SMILES,Potency,"activity change, negative = inhibition"
CN[C@@H](C)[C@H](O)c1ccccc1,inactive,–
CN/C(=N\[N+](=O)[O-])NCC1CCOC1 (stereo not given),inactive,–
COc1ccc(C(=O)N2CCCC2=O)cc1,inactive,–
CCOP(=S)(OCC)SCSP(=S)(OCC)OCC,inactive,–
CCOP(=S)(Oc1ccc([N+](=O)[O-])cc1)c1ccccc1 (stereo not given),inactive,–
CSC(C)(C)/C=N/O,inactive,–
O=S(=O)(Cl)c1ccccc1,inactive,–
O=C1OC(CCN2CCCCC2)OC1(c1ccccc1)c1ccccc1 (stereo not given),inactive,–
[C-]1=CC=CC1.[Cl][Zr+2][Cl].c1cc[cH-]c1,inactive,–
O=c1[nH]oc2c1CCNC2,inactive,–
CC(C)NCC(O)c1ccc(N)c(C#N)c1 (stereo not given),inactive,–
CCCCCCC(=O)CCCCCC/C=C/C[C@@H](O)[C@H](O)[C@@](N)(CO)C(=O)O,–,-12.2% [at 18.9 µM]
COc1ccc2c(C(=O)c3ccc(Cl)cc3)c(C)n(CC(=O)O)c2c1,inactive,–
CNC(=O)Oc1cc(C)c(SC)c(C)c1,inactive,–
CC(Cl)(Cl)Cl,inactive,–
CC1(C)CON(Cc2ccccc2Cl)C1=O,inactive,–
CC[C@@H](CO)NC(=O)[C@@H]1C=C2c3cccc4[nH]cc(c34)C[C@H]2N(C)C1,inactive,–
O=S1(=O)OCCO1,inactive,–
CCOC(=O)OC1=C(c2cc(C)ccc2C)C(=O)NC12CCC(OC)CC2 (stereo not given),inactive,–
CC(C)COP(=O)(OCC(C)C)OCC(C)C,inactive,–

SMILES,Potency,"activity change, negative = inhibition"
N#C/C(N)=C(/N)C#N,inactive,–
CC(Cl)(Cl)[N+](=O)[O-],inactive,–
C[N+]1(CCF)[C@@H]2CC[C@H]1CC(OC(=O)C(O)(c1ccccc1)c1ccccc1)C2 (stereo not given in full),inactive,–
CCCCCCCCCCCCCN1CC(C)OC(C)C1 (stereo not given),inactive,–
O=NN1CCN(N=O)CC1,inactive,–
CCC1(c2ccccc2)C(=O)N=C(O)NC1=O (stereo not given),inactive,–
Nc1nc(N)c(N)c(N)n1,inactive,–
[Cl][Sb]([Cl])[Cl],inactive,–
CC(=O)c1cc(C(C)(C)C)cc2c1CCC2(C)C,inactive,–
CN1C(=O)COc2c(C(=O)NC3CN4CCC3CC4)cc(Cl)cc21 (stereo not given),inactive,–
CC(C)(OO)c1ccccc1,inactive,–
ClCc1ccccc1Cl,inactive,–
CN1C(=O)[C@@H](NC(=O)c2cc3ccccc3[nH]2)N=C(c2ccccc2)c2ccccc21,inactive,–
CC(Cc1ccccc1)NCCCCl (stereo not given),inactive,–
BrCCCCCCBr,inactive,–
COc1ccc(OC)c(CC(C)N)c1 (stereo not given),inactive,–
CCN[C@@H](C)Cc1cccc(C(F)(F)F)c1,inactive,–
O.O.O.O.O.O.O.O=S(=O)([O-])[O-].[Co+2],inactive,–
CCCCCCCCP(=O)(O)O,inactive,–
CCCC[P+](CC)(CCCC)CCCC (tested in a mixture with another compound),inactive,–
